This is part of a sample that, as a whole, favours compounds with a hit. Of some 79,000 tested, about 15% had one in any assay. A number with no mark means an inactive call. The source made the active and inactive calls. No stated cut-off is given here; in the data, active means growth inhibition above about 70%; inactive means the rest.

Experiment [1] in a line: NCI Yeast Anticancer Drug Screen. Data for the rad50 strain (AID 155).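 Further: 0% = growth of vehicle-only cultures of the same strain.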 The following applies: S. cerevisiae rad50 strain growth inhibition; at 50.0 µM; active compounds read high. The procedure, abridged:
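Vehicle-treated cultures provide the reference for the growth inhibition reported for compound-exposed, repair-deficient yeast.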

Experiment [2] in a line: NCI Yeast Anticancer Drug Screen. Data for the mec2-1 strain (AID 157). To be noted: S. cerevisiae mec2-1 strain, at 50.0 µM, active compounds read high. The method, boiled down:
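mec2-1 yeast strain, carrying an alteration in DNA damage repair or cell cycle control, was exposed to compounds; growth inhibition was measured relative to vehicle-treated controls.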

A short description of experiment [3]: NCI Yeast Anticancer Drug Screen. Data for the sgs1 mgt1 strain (AID 161).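 Further: 0% = growth of cultures given vehicle only.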 To be noted: S. cerevisiae sgs1 mgt1 strain, at 50.0 µM, active compounds read high. The procedure, abridged:
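This yeast growth screen uses a strain with defined DNA-repair lesions; compound-treated growth is compared with vehicle-treated growth.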

The nature of experiment [4]: NCI Yeast Anticancer Drug Screen. Data for the cln2 rad14 strain (AID 165).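 Further: 0% = growth equal to vehicle treated cultures.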 The following applies: S. cerevisiae cln2 rad14 strain, at 50.0 µM, active compounds read high. The method, boiled down: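 Yeast carrying cln2 and rad14 alterations (cell cycle control and DNA damage repair) were exposed to compounds. Growth inhibition was measured against vehicle-treated controls.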

The nature of experiment [5]: NCI Yeast Anticancer Drug Screen. Data for the bub3 strain (AID 167). To be noted: S. cerevisiae bub3 mutant strain, at 50.0 µM, active compounds read high. The method, boiled down:
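Mutant yeast screening strain plus compound; vehicle-treated cultures serve as the 0% inhibition reference.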

A short description of experiment [6]: NCI Yeast Anticancer Drug Screen. Data for the mlh1 rad18 strain (AID 175). To be noted: S. cerevisiae mlh1 rad18 strain growth inhibition; at 50.0 µM; active compounds read high. The procedure, abridged:
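Growth inhibition of the yeast strain was measured after compound exposure and expressed relative to vehicle-treated controls. The strain carries defined defects in DNA damage repair.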

Regarding `CCCOC(=O)OCCC`, the growth inhibition was -9.8% in experiment [1]; -37.3% in experiment [2]; -4.9% in experiment [3]; 2.9% in experiment [4]; -31.8% in experiment [5]; -10.9% in experiment [6].
Regarding `O=C(O)CNCCO`, the growth inhibition in experiment [1] is -0.35%; in experiment [2], 7.75%; in experiment [3], 6.65%; in experiment [4], 0%; in experiment [5] it was 22.2%; in experiment [6] it was -0.25%.
As to `Cc1cccc([Si](c2ccccc2)(c2ccccc2)c2ccccc2)c1`, the growth inhibition was -3.7% in experiment [1]; -6.35% in experiment [2]; -9.2% in experiment [3]; -0.75% in experiment [4]; -21.6% in experiment [5]; 8.8% in experiment [6].
With `Cc1ccc2nc(-c3ccc(N)cc3)sc2c1S(=O)(=O)O`, the growth inhibition is 3.3% in experiment [1]; 2.15% in experiment [2]; 6.8% in experiment [3]; 2.45% in experiment [4]; 2.3% in experiment [5]; 5.65% in experiment [6].
For `O=C(Nc1ccc2c(c1)C(O)c1ccccc1-2)C(F)(F)F` (stereo not given), the growth inhibition in experiment [1] is 11.4%; in experiment [2] it was -4.3%; in experiment [3], 18.9%; in experiment [4], 8.35%; in experiment [5], 6.85%; in experiment [6], 16.1%.
On to `O=C(CC1C(=O)Nc2ccccc2S1=O)Nc1cccc(Cl)c1` (stereo not given), for which the growth inhibition in experiment [1] was -32.2%; in experiment [2], -31.1%; in experiment [3], -4.5%; in experiment [4], 18.2%; in experiment [5] it was 10.1%; in experiment [6] it was -25.2%.
Consider `c1ccc(-n2nc3ccc4nonc4c3n2)cc1`, for which the growth inhibition in experiment [1] is -17.9%; in experiment [2] it was -20.8%; in experiment [3] it was -10.5%; in experiment [4], 7.4%; in experiment [5] it was -0.05%; in experiment [6] it was -1.55%.
As to `COc1ccc(NC(=O)c2cc3ccccc3cc2OC(=O)NC(C)(C)C)cc1`, the growth inhibition in experiment [1] was -12.5%; in experiment [2], -13.3%; in experiment [3], -7.15%; in experiment [4], 2.5%; in experiment [5], -0.15%; in experiment [6] it was -32.8%.
As to `CC([C@H]1CC[C@H]2[C@@H]3CC=C4C[C@@H](O)CC[C@]4(C)[C@H]3CC[C@]12C)C(O)(c1ccccc1)c1ccccc1` (stereo not given in full), the growth inhibition in experiment [1] was 40.9%; in experiment [2], 19.8%; in experiment [3] it was 43.4%; in experiment [4] it was 37.6%; in experiment [5], 23.4%; in experiment [6] it was 25.2%.
As for `Nc1cc([N+](=O)[O-])cc(S(=O)(=O)O)c1O`, the growth inhibition is -5.15% in experiment [1]; -2.95% in experiment [2]; -14.2% in experiment [3]; -65.8% in experiment [4]; 7.45% in experiment [5]; -26% in experiment [6].
`Clc1ccc2ccc3ccc(Cl)nc3c2n1`: the growth inhibition was 18.5% in experiment [1]; 20.4% in experiment [2]; 26.4% in experiment [3]; -18.5% in experiment [4]; 8.5% in experiment [5]; 9.95% in experiment [6].
As for `CC(=O)OC(C)c1cc2c(s1)C(=O)c1scc(C(C)OC(C)=O)c1C2=O` (stereo not given), the growth inhibition in experiment [1] was 90.8% (active); in experiment [2] it was 93.4% (active); in experiment [3] it was 92.5% (active); in experiment [4] it was 91.9% (active); in experiment [5], 91.7% (active); in experiment [6], 91.3% (active).
On to `c1ccc(SCCc2ccncc2)cc1`, for which the growth inhibition was 25.1% in experiment [1]; 23.8% in experiment [2]; 29.7% in experiment [3]; -9.65% in experiment [4]; 3.85% in experiment [5]; 19.6% in experiment [6].
Take `O=c1cc(-c2ccccc2)[nH]c2ccc(N3CCOCC3)cc12`: the growth inhibition in experiment [1] is -37.7%; in experiment [2], 0.25%; in experiment [3] it was -41.6%; in experiment [4] it was -18.9%; in experiment [5], -15.8%; in experiment [6], -31.4%.
With `COC(=O)C1CCC2C3CCCCC3CCC2C1(C)C(=O)OC` (stereo not given), the growth inhibition in experiment [1] is -7.6%; in experiment [2], 2%; in experiment [3], -4.55%; in experiment [4], -28.4%; in experiment [5], 5.7%; in experiment [6], 2.05%.
Consider `CC(=O)N(C)O`, for which the growth inhibition is 21.2% in experiment [1]; 17.4% in experiment [2]; -4.05% in experiment [3]; -5.85% in experiment [4]; -19.9% in experiment [5]; -0.4% in experiment [6].
In the case of `CCOc1ccccc1/C=C1\NC(=O)NC1=O`, the growth inhibition is -38.6% in experiment [1]; -35% in experiment [2]; -35% in experiment [3]; -14.9% in experiment [4]; 2.6% in experiment [5]; -6.7% in experiment [6].
For `COc1ccc(N2CCN(CC(O)COc3ccc(C(=O)Cc4ccccc4)cc3)CC2)cc1` (stereo not given), the growth inhibition is 96.4% (active) in experiment [1]; 96.8% (active) in experiment [2]; 99% (active) in experiment [3]; 86.6% (active) in experiment [4]; 91% (active) in experiment [5]; 96.7% (active) in experiment [6].
In the case of `C=C1C(=O)N2CCc3c([nH]c4ccccc34)[C@H]2C[C@@H]1CO`, the growth inhibition in experiment [1] was 5.4%; in experiment [2] it was 2.4%; in experiment [3], 4.2%; in experiment [4], 5%; in experiment [5], 7.05%; in experiment [6], 10.8%.
On to `Nc1nc(Cc2ccccc2)cc(-c2cc(Cc3ccccc3)nc(N)n2)n1`, for which the growth inhibition in experiment [1] is 2.7%; in experiment [2] it was 4.7%; in experiment [3], 5.2%; in experiment [4] it was 1.8%; in experiment [5], -6.3%; in experiment [6], 1.7%.

For the origin of these results see PubChem BioAssay (NCI).
